Rows were chosen to be rich in hits. Some 4.4% of all compounds tested hit in one or more screens of this group.
SUMO Mot1 rescue = SUMOylation pathway inhibition by Mot1-301 growth rescue | growth rescue, % at 18.8 µM | 1% of 320,000 active | AID 2716 | S. cerevisiae Mot1-301 growth rescue, ATP luminescence, 38.5C; percent above DMSO median, 100 means doubled;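 active = every valid replicate shows activation above 250% relative to neutral control wells; inactive = the rest, any valid replicate at or below 250%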;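 also: OY570 slx delta 5 strain wells were the positive control but not used for scaling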
PfHsp90 set2 = growth inhibition of yeast expressing Plasmodium Hsp90; 0.32% of 310,000 active; S. cerevisiae expressing PfHsp90, BacTiter-Glo ATP, 48 h; yeast lacking PDR1 and PDR3 efflux regulators; AID 504621; inhibition, % at 9.4 µM;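 active = every replicate shows inhibition above about 80%, whatever the replicate mean, limit read from the data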;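 also: 0% = DMSO neutral controls and 100% = 20 µM radicicol positive controls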
TIM10 inh = inhibits growth of TIM10 yeast strain; 1.4% of 330,000 active; AID 463195; inhibition, % at 10 µM; S. cerevisiae TIM10 strain growth, BacTiter-Glo luminescence, 24 h;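 active = inhibition of 40% or more at the single tested concentration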;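 also: wild-type TIM10 isogenic control strain grown at permissive 25 °C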
tim10-1 inh = inhibits growth of tim10-1 mutant yeast; S. cerevisiae tim10-1 ts strain growth, BacTiter-Glo, 24 h; inhibition, % at 20 µM; 2.2% of 330,000 active;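 active = inhibition of at least 40%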;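 also: mutant grown at 25 °C; 0% = DMSO wells with yeast and 100% = wells holding no yeast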
tim23-1 inh = growth inhibitors of tim23-1 mutant yeast. S. cerevisiae tim23-1 growth, BacTiter-Glo luminescence, 24 h. inhibition, % at 20 µM. 1.3% of 330,000 active;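 active = growth inhibition of the mutant yeast at or above 50%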;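 also: temperature-sensitive mutant grown at 25 °C; plate controls were DMSO-treated mutant yeast for no effect and medium wells lacking yeast for full effect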
tim10-1 confirm = tim10-1 yeast growth inhibition, confirmed | S. cerevisiae tim10-1 ts strain growth, BacTiter-Glo, 24 h | 56% of 7,400 active | inhibition, % at 20 µM | shares compounds with tim10-1 inh;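 active = inhibition of yeast growth at or above a set limit in either of two repeat tests at 20 µM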;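 also: tim10-1 mutant grown at permissive 25 °C to find synthetic lethal compounds; 0% = DMSO yeast wells and 100% = medium wells without yeast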
An asterisk follows results filed as active; . = not tested or not shown.

SMILES	SUMO Mot1 rescue	PfHsp90 set2	TIM10 inh	tim10-1 inh	tim23-1 inh	tim10-1 confirm
CC1CSc2n(-c3cccc(C(F)(F)F)c3)cc(-c3ccccc3)[n+]21 (centres undefined)	8	.	-7	0	4	.
O=C(CSc1cccc2cccnc12)OCC(=O)c1ccc(Br)cc1	-2	-5	1	4	0	.
CN(C)c1ccnc2sc(C(=O)c3ccc(Br)cc3)c(N)c12	16	2	29	43*	33	9
CN(C)CCN(C(=O)c1cccc2ccccc12)c1nc2cc3c(cc2s1)OCO3	-6	-4	26	45*	28	-1
CSc1ncc(Cl)c(C(=O)Nc2ccc(C)c(C)c2)n1	-8	-26	8	26	24	.
CN(C)S(=O)(=O)N1CCC(Oc2ccc(C(=O)NC3Cc4ccccc4C3)cc2)CC1	6	-17	19	44*	29	26
CCn1c(CSc2nc3ccccc3s2)n[nH]c1=S	-19	-19	33	42*	33	32*
COCCn1c(=NC(=O)c2cc(-c3cccs3)nc3ccccc23)sc2cc(S(N)(=O)=O)ccc21	11	-7	15	40	24	30*
O=C(CNC(=S)N(Cc1ccccc1)Cc1ccccc1F)NCCc1ccccc1	115	.	11	41*	17	24
O=C(CNC1CCN(Cc2ccccc2)CC1)Nc1ccc(S(=O)(=O)N2CCCCC2)cc1	81	-26	-14	-10	7	.
N/C(=N\OC(=O)CCC1CCCC1)c1cccnc1	231	11	9	38	23	.
CCCCN1C(=O)/C(=C(/C#N)C(=O)N2CCCC2)c2ccccc21	-25	-33	28	26	37	.
CCC/C=N/NC(=O)c1[nH]c2c([N+](=O)[O-])cccc2c1C	79	-12	32	41*	11	20
COc1ccc(C(OC(=O)c2ccco2)C(=O)NC2CCCCC2)cc1OC (centres undefined)	46	.	-2	45*	3	1
C/C(=N\NC(=O)c1ccc(C)cc1C)c1ccc2c(c1)Nc1ccccc1S2	4	.	5	5	12	.
COc1ccc(N2C(=O)CC(Sc3nc4ccccc4s3)C2=O)cc1 (centres undefined)	130	-3	21	41*	34	33*
CCN(CC)C(=O)[C@H]1C[C@H](CC(=O)NCc2ccco2)C(=O)N2CCc3c([nH]c4cc(CCC(=O)N(C)C)ccc34)[C@]12C	.	1	-3	22	30	.
COc1cc(/C=N/NC(=O)c2cc(-c3ccccc3)nc3ccccc23)ccc1O	-1	-23	12	41*	23	31
Cc1ccc(S(=O)(=O)NCCC(=O)Nc2cc(S(=O)(=O)N(C)C)ccc2C)cc1C	-9	-7	6	1	8	.
Cc1ccc2nc(C)c(C(=O)N/N=C/c3cccc([N+](=O)[O-])c3)cc2c1	9	0	40	47*	30	45*
Cc1cc(C)cc(N(CCC#N)C(=O)CSc2ncnc3sccc23)c1	7	-8	1	0	22	.
CCOc1ccccc1C1N=C(c2ccc(OC)cc2)CC(c2ccccc2O)N1 (centres undefined)	3	-8	18	44*	42	18
CCC(=O)Nc1ccc(C(=O)c2ccccc2)cc1	7	1	17	23	20	.
CC(=O)Nc1ccc(N=Cc2c(O)ccc3ccccc23)cc1	-16	1	3	-1	49	.
O=C(NCC1CCCO1)c1nn2c(C(F)(F)F)cc(-c3ccco3)nc2c1Cl (centres undefined)	-1	17	2	4	9	.
SMILES	SUMO Mot1 rescue	PfHsp90 set2	TIM10 inh	tim10-1 inh	tim23-1 inh	tim10-1 confirm
CC(C)=C1C2CCC1C(C(=O)NCCc1ccccc1)C2C(=O)O (centres undefined)	-29	-8	1	44*	28	23
Oc1ccc(Oc2ncc(Cl)cc2Cl)cc1	67	-1	9	40*	37	34*
CC1=CC(C)(C)N(C(=O)CCl)c2ccccc21	-12	1	-7	20	11	.
Nc1nc(Cl)cc(N2CCC(c3cc(-c4ccc(Cl)cc4)n[nH]3)CC2)n1	-1	-32	35	84*	48	73*
Cc1cc(C)n(-c2nc(C)nc3sc4c(c23)CCC(C)C4)n1 (centres undefined)	-4	11	27	42*	47	29
Cc1c(C=O)c(C=O)c(C)n1Cc1ccccc1	.	-9	17	42*	39	21
Cc1cccc(C(CC(=O)N2CCCC2)c2ccccc2)c1O (centres undefined)	1	-8	1	25	34	.
Cc1[nH]c2ccc(F)cc2c1CCN(Cc1ccncc1)C(=S)Nc1ccc(F)cc1	7	-11	-4	42*	30	7
N/C(=N\OC(=O)N1CCOCC1)c1ccc(Cl)cc1	-11	-4	17	61*	33	49*
O=C(Oc1cccc(OC(=O)c2ccco2)c1)c1ccco1	-2	-5	-10	-9	8	.
CCCCn1c(N)c(N(C)C(=O)c2cn(-c3ccccc3)nc2-c2ccccc2)c(=O)[nH]c1=O	95	24	7	-4	-5	.
Cc1cccc(C)c1NC(=O)C(c1ccc(Cl)cc1Cl)N1CCCCC1 (centres undefined)	6	-2	18	42*	-3	23
CCOC(=O)[C@H]1[C@H]2COc3cc(OC)ccc3[C@@H]2N2C(=O)CN(Cc3ccco3)C(=O)[C@@]12C	6	.	-2	5	0	.
O=C(CN1CCCCC1)Nc1ccccc1Oc1ccccc1	-25	1	-9	-32	5	.
COc1ccccc1-c1nnc2sc(C3CCCCC3)nn12	-10	22	2	43*	32	22
CCN(Cc1ccccc1)C(=O)CN1C(=O)NC(CC)(c2ccc(F)cc2)C1=O (centres undefined)	-1	5	-13	14	7	.
CCCn1c(CN2CCN(C(=O)OCC)CC2)nc2cc(NC(=O)C(C)C)ccc21	-3	8	6	14	17	.
O=C(CN1CCN(S(=O)(=O)/C=C/c2ccccc2)CC1)NCC(F)(F)F	29	3	9	0	7	.
O=C(CSc1cccc2cccnc12)N1CCCC1	25	-25	-3	42*	46	34*
COc1ccc(CN(C)C(=O)CCCNC(=O)c2ccc(Cl)cc2)cc1	2	-11	-21	3	-5	.
Cc1ccc2c(CN3CCN(S(=O)(=O)/C=C/c4ccccc4)CC3)cc(=O)oc2c1	-7	-16	36	40*	47	36*
